Results filed as inconclusive are left out. A number with no mark means an inactive call. Activity calls are given as the source filed them. Calls come from the whole dose curve.
% is set by controls: 0 for no effect and ±100 for the full control effect.

For this experiment, the target named is Vitamin D3 receptor (Homo sapiens) (UniProt P11473). In words: qHTS assay to identify small molecule agonists of the vitamin D receptor (VDR) signaling pathway (AID 743222). The following applies: HEK293T VDR-UAS-bla, beta-lactamase FRET ratio, 16 h; series mostly up to 63.5 µM; activation: at the top concentration. The source says: National Center for Advancing Translational Sciences [NCATS]
Sequence of Vitamin D3 receptor (Homo sapiens) (P11473 whole entry, looked up): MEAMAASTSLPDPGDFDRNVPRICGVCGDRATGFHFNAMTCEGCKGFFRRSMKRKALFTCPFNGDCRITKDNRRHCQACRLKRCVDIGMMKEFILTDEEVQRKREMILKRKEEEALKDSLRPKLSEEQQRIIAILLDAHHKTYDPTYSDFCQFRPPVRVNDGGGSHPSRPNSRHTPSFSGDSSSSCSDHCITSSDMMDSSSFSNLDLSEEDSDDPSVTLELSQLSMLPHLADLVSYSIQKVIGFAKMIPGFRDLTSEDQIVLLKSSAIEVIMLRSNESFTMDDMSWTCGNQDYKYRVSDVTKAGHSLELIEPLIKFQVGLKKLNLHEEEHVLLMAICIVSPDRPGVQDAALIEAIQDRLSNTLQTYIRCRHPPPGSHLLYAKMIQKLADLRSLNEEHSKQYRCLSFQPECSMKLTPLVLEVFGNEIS
NIH Chemical Genomics Center [NCGC]
U.S. Environmental Protection Agency [EPA]
National Institutes of Environmental Health Sciences [NIEHS]
National Toxicology Program [NTP]
U.S. Food and Drug Administration [FDA]
The vitamin D receptor (VDR), a member of nuclear hormone receptor superfamily, plays a critical role in calcium homeostasis and bone metabolism. It is also involved in cell differentiation and growth, and thrombogenicity.
Tox21 Assay Protocol Summary:
VDR-bla cells were dispensed at 2,000 cells/6 uL/well into black wall/clear-bottom 1536-well plates using a Multidrop Combi (Thermo Fisher Scientific, Waltham, MA) dispenser. After the assay plates were incubated at a 37C and 5% CO2 for 4 h, 23 nL of compounds dissolved in DMSO, positive controls or DMSO only was transferred to the assay plate by a Pintool station (Kalypsys, San Diego, CA). The plates were incubated at 37C and 5% CO2 for 16 h. After 1 uL of LiveBLAzerTM B/G FRET substrate was added using a Bioraptr Flying Reagent Dispenser (FRD) workstation (Beckman Coulter, Indianapolis, IN, USA), the plates were incubated at room temperature for 2 h, and fluorescence intensity was measured by an Envision plate reader (PerkinElmer, Shelton, CT).
Consider `CCOC(=O)c1ccc(N)cc1`, for which the result was inactive. Still for that read-out and setting: for `Clc1ccccn1` the value was “inactive”; for `C[C@]12CCC(=O)C=C1CC[C@@H]1[C@@H]2[C@@H](O)C[C@@]2(C)[C@H]1CC[C@]2(O)C(=O)CO`, “inactive”. The same measure, in the same setting: for `CC(C)c1cccc(C(C)C)c1` the value was “inactive”. For `C=C(C)CNCC`, the outcome was inactive. Same read-out and setting: the same measure for `CN(C)c1ccc(O)c2c1C[C@H]1C[C@H]3[C@H](N(C)C)C(=O)C(C(N)=O)=C(O)[C@@]3(O)C(=O)C1=C2O`: “inactive”. On to `CC(=O)OCCOC(C)=O`, for which the result was inactive. Still for that read-out and setting: the same measure for `Cc1ccc([N+](=O)[O-])cc1S(=O)(=O)O`: “inactive”. Take `O=C(O)c1ccc(S(=O)(=O)N(Cl)Cl)cc1`: the “activation” value was 8.88% [at 81.1 µM]. In the case of `Brc1ccc(Br)c(Br)c1`, the outcome was inactive. On the same count and under the same terms, the same measure for `CCCCCCCCCCCCCCCC(=O)OC(C)C`: “inactive”; for `CNC(=S)N(C)C`: “inactive”; for `c1ccc(Oc2ccccc2)cc1`: “inactive”. For `CCO[Si](CCCN)(OCC)OCC`, the outcome was inactive.

As to `CC(=O)OCc1ccccc1`, the result was inactive. On to `C[C@]12CC[C@@H]3c4ccc(O)cc4CC[C@H]3[C@@H]1C[C@@H](O)[C@@H]2O`, for which the “activation” value was -7.6%. As to `CN(C)CCOC(=O)COc1ccc(Cl)cc1`, the outcome was inactive. On the same count and under the same terms, for `COC(=O)CCCC(=O)OC` the value was “inactive”; for `O=C(O)c1cc2ccccc2cc1O`, “inactive”; for `CC1(C)OC[C@@H]2O[C@@]3(C(=O)O)OC(C)(C)O[C@H]3[C@@H]2O1`, “inactive”.

`CC1(C)S[C@@H]2[C@H](NC(=O)COc3ccccc3)C(=O)N2[C@H]1C(=O)O`: the outcome was inactive. As to `O=S(=O)(O)c1ccc(N=Nc2c(O)ccc3cc(S(=O)(=O)O)ccc23)cc1`, the outcome was inactive. Regarding `O=C1CCCC1`, the outcome was inactive.

In the case of `COc1ccc(C)cc1N`, the outcome was inactive. On the same count and under the same terms, for `CC(C)(C#N)c1cc(Cn2cncn2)cc(C(C)(C)C#N)c1` the value was “inactive”. Same read-out and setting: the same measure for `COCCCN`: “inactive”; for `COc1cc(OC)c(C(=O)CCCN2CCCC2)c(OC)c1`: “inactive”; for `CC(C)(Oc1ccc(CCNC(=O)c2ccc(Cl)cc2)cc1)C(=O)O`: “inactive”. Same read-out and setting: for `COCCOC(=O)c1ccccc1C(=O)OCCOC` the value was “inactive”; for `CCOCC(=O)O`, “inactive”.

For `COc1ccc(OC)cc1`, the result was inactive.

On to `OC1C(O)C(O)C(O)C(O)C1O` (stereo not given), for which the result was inactive. Still for that read-out and setting: for `O=C(OCC1CCC2OC2C1)C1CCC2OC2C1` (stereo not given) the value was “inactive”; for `C=CCCCCCCCCC(=O)O`, “inactive”.

As to `CC(C)CC(C)O` (stereo not given), the “activation” value is -4.55%. For the molecule `C[Si]1(C)O[Si](C)(C)O[Si](C)(C)O[Si](C)(C)O1`, the outcome was inactive. Still for that read-out and setting: for `Nc1ccc(Cl)c(N)c1` the value was “inactive”; for `O=c1[nH]cnc2[nH]ncc12`, “inactive”. As for `CC(CCO)CC(C)(C)C` (stereo not given), the result was inactive.

On to `CCCCCCCCCCCC(=O)OC`, for which the outcome was inactive.
